# Reference: PubChem BioAssay (NCATS)
# Records with an inconclusive call do not appear. Calls of active or inactive are those of the source. Unless noted, calls come from the whole dose curve; as a rule, active = well fitted curve in the direction sought with a large enough effect in the repeat runs; inconclusive = weak or mixed curves; inactive = no such curve, though single readings can be large; an effect the other way counts as inactive or inconclusive.
# Assays:
# [1] = molecular target: Cytochrome P450 2D6 (Homo sapiens) (UniProt P10635); assay: Cytochrome P450 family 2 subfamily D member 6 (CYP2D6) small molecule antagonists: luciferase biochemical (cell-free) qHTS assay (AID 1645840); note: nearly all actives have a fitted effect of over 55% in size; note: potency is the fitted concentration of half-maximal effect; for activity change, negative = inhibition: % is set by controls: 0 for no effect and ±100 for the full control effect
# Summary of the method: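 P450-Glo luminescent screen: recombinant CYP2D6 enzyme–proluciferin substrate mix preincubated with compound 10 min at room temperature, then NADPH regeneration added for 1 h at room temperature. Detection reagent added for 20 min; luciferin light read as relative luminescence units.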
# [2] = Primary qHTS for inhibitors of nuclear receptor binding SET domain protein 2 (NSD2) in an isogenic RCH-ACV NSD2 p.E1099K mutant (9B) (AID 1645876; active = well fitted curve in the direction sought with a large enough effect; an effect the other way counts as inactive or inconclusive; note: potency is the fitted concentration of half-maximal effect; nearly all actives have a fitted effect of over 70% in size)
# [3] = Primary qHTS for inhibitors of nuclear receptor binding SET domain protein 2 (NSD2) in an RCH-ACV wild type WT cells (2C) (AID 1645877; active = well fitted curve in the direction sought with a large enough effect; an effect the other way counts as inactive or inconclusive; note: potency is the fitted concentration of half-maximal effect; nearly all actives have a fitted effect of over 70% in size)
# [4] = molecular target: Catechol O-methyltransferase (Homo sapiens) (UniProt P21964); assay: Confirmatory Screen for Target Class Profiling of Small Molecule Inhibitors of Methyltransferases (AID 1745852; calls by dose curve; note: potency is the fitted concentration of half-maximal effect); settings: MTase-Glo luminescence, SAH detection, recombinant enzyme; measured here: COMT max response; stronger effect = lower value
# [5] = molecular target: Guanidinoacetate N-methyltransferase (Homo sapiens) (UniProt Q14353); assay: as above; settings: MTase-Glo luminescence, SAH detection, recombinant enzyme; activity change, negative = inhibition: at 57.3 µM (top of the series) unless noted
# [6] = molecular target: Nicotinamide N-methyltransferase (Homo sapiens) (UniProt P40261); assay: as above; settings: MTase-Glo luminescence, SAH detection, recombinant enzyme; measured here: NNMT max response; stronger effect = lower value
# [7] = molecular target: Phenylethanolamine N-methyltransferase (Homo sapiens) (UniProt P11086); assay: as above; settings: MTase-Glo luminescence, SAH detection, recombinant enzyme; measured here: PNMT max response; stronger effect = lower value
# [8] = molecular target: Glutathione peroxidase 1 (Homo sapiens) (UniProt P07203); assay: Primary qHTS Assay for Inhibitors of Recombinant Selenoprotein Glutathione Peroxidase 1 (GPX1) (AID 1845191; active = well fitted curve in the direction sought with a large enough effect; an effect the other way counts as inactive or inconclusive; note: nearly all actives have a fitted effect of over 65% in size)
# Summary of the method: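 GR-coupled assay: compounds preincubated 30 min at room temperature with GPX1, then reaction started with CHP; final 10 nM GPX1, 1 mM GSH, 0.5 mM CHP, 0.5 mM NADPH, 100 nM GR, 0.01% BSA, pH 7.5 Tris buffer. NADPH fluorescence (340/450 nm) read at 0 and 15 min.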
# [9] = molecular target: Phospholipid hydroperoxide glutathione peroxidase GPX4 (Homo sapiens) (UniProt P36969); assay: Primary qHTS Assay for Inhibitors of Recombinant Selenoprotein Glutathione Peroxidase 4 (GPX4) (AID 1845192; active = well fitted curve in the direction sought with a large enough effect; an effect the other way counts as inactive or inconclusive; note: % is set by controls: 0 for no effect and ±100 for the full control effect; nearly all actives have a fitted effect of over 65% in size)
# Summary of the method: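 GR-coupled assay: recombinant GPX4 preincubated 30 min with compound at room temperature; final 200 nM GPX4, 1 mM GSH, 0.5 mM cumene hydroperoxide, 0.5 mM NADPH, 100 nM GR, 0.01% BSA, pH 7.5 Tris. NADPH fluorescence (340/450 nm) read at 0 and 15 min.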
# [10] = qHTS drug screen for cell cycle checkpoint inhibitors in PARPi-resistant BRCA-mutant ovarian cancer cell lines. (AID 1963452; calls by dose curve); settings: PEO1/OlaR viability, CellTiter-Glo luminescence, 96 h, stronger effect = lower value
# Summary of the method: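 PEO1, PEO4 and PEO1/OlaR ovarian cancer cells, 600 per well, exposed 96 h at 37C to a dilution series. Viability read by CellTiter-Glo luminescence, normalized to DMSO and empty wells; activity summarized as Z-AUC.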
# [11] = molecular target: Cytochrome P450 2C9 (Homo sapiens) (UniProt P11712); assay: Cytochrome P450 family 2 subfamily C member 9 (CYP2C9) small molecule antagonists: luciferase biochemical (cell-free) qHTS assay (AID 1645842); note: nearly all actives have a fitted effect of over 55% in size; note: potency is the fitted concentration of half-maximal effect; for activity change, negative = inhibition: % is set by controls: 0 for no effect and ±100 for the full control effect
# Summary of the method: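 Luminescence, after 20 min with luciferin detection reagent, reflected CYP2C9 turnover during a 1 h NADPH-driven reaction at 37C. Enzyme-substrate mix contained 0.4% bovine serum albumin and was preincubated with compound 10 min at room temperature.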
# [12] = molecular target: Tumor susceptibility gene 101 protein (Homo sapiens) (UniProt Q99816); assay: qHTS Assay for Iinhibitors of HIV-1 Budding by Blocking the Interaction of PTAP/TSG101: Hit Validation (AID 651600; active = well fitted curve in the direction sought with a large enough effect; an effect the other way counts as inactive or inconclusive; note: % is set by controls: 0 for no effect and ±100 for the full control effect; nearly all actives have a fitted effect of over 70% in size)
# Summary of the method: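 Tsg101 binding domain 10 uM + FITC-PTAP peptide 50 nM (final), 10 mM HEPES pH 7.5/0.15 M NaCl/0.01% Tween 20/3 mM EDTA/0.1 mM TCEP; 20 min RT; FP read, FITC filters.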
# [13] = qHTS for Inhibitors of the vitamin D receptor (VDR): Hit Validation using a Texas Red Assay (AID 602201; active = well fitted curve in the direction sought with a large enough effect; an effect the other way counts as inactive or inconclusive; note: potency is the fitted concentration of half-maximal effect); settings: VDR coregulator binding, Texas Red fluorescence polarization; agonist-bound VDR ligand-binding domain
# Summary of the method: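 Fluorescence polarization with 1.5 uM VDR-LBD, LG19078 and 7 nM Texas Red (final). After 2 hours at ambient temperature, read at Ex 595 nm/Em 615 nm.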
# [14] = qHTS Assay for Identifying Gametocytocidal Compounds (AID 743244; active = well fitted curve in the direction sought with a large enough effect; an effect the other way counts as inactive or inconclusive;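 note: % is set by controls: 0 for no effect and ±100 for the full control effect; actives lower the fluorescent signal which means gametocytes are killed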); settings: P. falciparum 3D7 stage III-V gametocytes, alamarBlue, 72 h; max response: stronger effect = lower value
# Summary of the method: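 Stage III–V gametocytes of P. falciparum 3D7 were seeded at 20,000 cells/well onto pre-dispensed compounds. After 72 h, 37 °C, 5% CO2, alamarBlue was added for another 24 h.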
# [15] = molecular target: Rap guanine nucleotide exchange factor 3 (Homo sapiens) (UniProt O95398); assay: Confirmatory qHTS for antagonist of cAMP-regulated guanine nucleotide exchange factor 3 (EPAC1) (AID 1645880; active = well fitted curve in the direction sought with a large enough effect; an effect the other way counts as inactive or inconclusive; note: potency is the fitted concentration of half-maximal effect; nearly all actives have a fitted effect of over 55% in size)
# Summary of the method: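 Nucleotide exchange uses 100 nM EPAC1, 250 nM RAP1B-BODIPY-GDP and 50 uM GDP, with compounds in a concentration-titration series. After 5 min at room temperature, fluorescence (480 nm ex/540 nm em) is read every 5 min for 30 min. Data are normalized to control ATA and DMSO.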
# [16] = molecular target: Rap guanine nucleotide exchange factor 3 (Homo sapiens) (UniProt O95398); assay: Confirmatory qHTS for agonist of cAMP-regulated guanine nucleotide exchange factor 3 (EPAC1) (AID 1645881; active = well fitted curve in the direction sought with a large enough effect; an effect the other way counts as inactive or inconclusive;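 note: EPAC1 catalysed release of BODIPY-GDP from Rap1B seen as fluorescence loss; 100% = effect of cAMP agonist control; nearly all actives have a fitted effect of over 75% in size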)
# [17] = molecular target: Rap guanine nucleotide exchange factor 4 (Homo sapiens) (UniProt Q8WZA2); assay: Confirmatory qHTS for agonist of cAMP-regulated guanine nucleotide exchange factor 4 (EPAC2) (AID 1645884; active = well fitted curve in the direction sought with a large enough effect; an effect the other way counts as inactive or inconclusive;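 note: nucleotide exchange releases bodipy-GDP from Rap1 and this lowers its fluorescence; % is set by controls: 0 for no effect and ±100 for the full control effect; nearly all actives have a fitted effect of over 65% in size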)
# [18] = molecular target: Rap guanine nucleotide exchange factor 4 (Homo sapiens) (UniProt Q8WZA2); assay: Confirmatory qHTS for antagonist of cAMP-regulated guanine nucleotide exchange factor 4 (EPAC2) (AID 1645885; active = well fitted curve in the direction sought with a large enough effect; an effect the other way counts as inactive or inconclusive; note: % is set by controls: 0 for no effect and ±100 for the full control effect; nearly all actives have a fitted effect of over 25% in size)
# [19] = molecular target: Rap guanine nucleotide exchange factor 3 (Homo sapiens) (UniProt O95398); assay: Counterscreen qHTS for antagonist of cAMP-regulated guanine nucleotide exchange factor 3 (EPAC1) (AID 1645888; active = well fitted curve in the direction sought with a large enough effect; an effect the other way counts as inactive or inconclusive;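 note: fluorescence loss as bound BODIPY-GDP is released from Rap1B; % of control where 0% means no effect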)
# Summary of the method: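 Rap1B–BODIPY-GDP (250 nM) with 50 uM GDP; compounds pin-transferred to 9.74 nM–152 uM final (activator) or from 7.32 nM upwards (inhibitor). Fluorescence Ex/Em 480/540 nm read at 5 and 30 min, then after adding cAMP or buffer, at room temperature.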
# [20] = measured here: PEO1 parental Z-AUC
# Sequence of Rap guanine nucleotide exchange factor 3 (Homo sapiens) (O95398 whole entry, looked up): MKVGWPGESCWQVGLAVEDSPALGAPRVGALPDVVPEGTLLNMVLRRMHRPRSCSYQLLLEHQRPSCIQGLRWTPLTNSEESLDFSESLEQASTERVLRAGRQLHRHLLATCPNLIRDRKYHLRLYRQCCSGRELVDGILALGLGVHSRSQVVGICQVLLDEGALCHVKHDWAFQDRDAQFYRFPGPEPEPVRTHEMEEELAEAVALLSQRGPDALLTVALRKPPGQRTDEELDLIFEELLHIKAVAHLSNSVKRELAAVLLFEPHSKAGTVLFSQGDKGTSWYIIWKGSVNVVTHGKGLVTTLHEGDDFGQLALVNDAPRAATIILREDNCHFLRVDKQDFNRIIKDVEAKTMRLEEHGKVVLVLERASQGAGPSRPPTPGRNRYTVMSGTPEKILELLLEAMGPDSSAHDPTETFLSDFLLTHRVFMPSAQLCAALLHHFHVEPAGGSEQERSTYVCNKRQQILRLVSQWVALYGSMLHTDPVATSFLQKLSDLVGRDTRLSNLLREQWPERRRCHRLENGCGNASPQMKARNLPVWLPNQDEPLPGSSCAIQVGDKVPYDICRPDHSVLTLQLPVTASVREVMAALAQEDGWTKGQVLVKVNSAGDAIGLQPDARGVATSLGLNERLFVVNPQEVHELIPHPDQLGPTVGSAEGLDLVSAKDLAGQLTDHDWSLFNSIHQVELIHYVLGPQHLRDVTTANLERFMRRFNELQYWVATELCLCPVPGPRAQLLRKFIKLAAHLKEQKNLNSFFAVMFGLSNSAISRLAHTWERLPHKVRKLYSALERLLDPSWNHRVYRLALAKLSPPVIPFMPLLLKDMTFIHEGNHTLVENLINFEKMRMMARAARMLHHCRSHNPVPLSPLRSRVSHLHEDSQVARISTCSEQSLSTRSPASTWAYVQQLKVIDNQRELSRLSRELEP
# Sequence of Glutathione peroxidase 1 (Homo sapiens) (P07203 whole entry, looked up): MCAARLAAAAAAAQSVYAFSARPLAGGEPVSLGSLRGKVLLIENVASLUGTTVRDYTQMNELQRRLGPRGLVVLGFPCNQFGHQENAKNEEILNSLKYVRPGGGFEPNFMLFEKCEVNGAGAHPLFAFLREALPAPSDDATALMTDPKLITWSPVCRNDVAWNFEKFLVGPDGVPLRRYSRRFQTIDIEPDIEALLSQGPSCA
# Sequence of Cytochrome P450 2C9 (Homo sapiens) (P11712 whole entry, looked up): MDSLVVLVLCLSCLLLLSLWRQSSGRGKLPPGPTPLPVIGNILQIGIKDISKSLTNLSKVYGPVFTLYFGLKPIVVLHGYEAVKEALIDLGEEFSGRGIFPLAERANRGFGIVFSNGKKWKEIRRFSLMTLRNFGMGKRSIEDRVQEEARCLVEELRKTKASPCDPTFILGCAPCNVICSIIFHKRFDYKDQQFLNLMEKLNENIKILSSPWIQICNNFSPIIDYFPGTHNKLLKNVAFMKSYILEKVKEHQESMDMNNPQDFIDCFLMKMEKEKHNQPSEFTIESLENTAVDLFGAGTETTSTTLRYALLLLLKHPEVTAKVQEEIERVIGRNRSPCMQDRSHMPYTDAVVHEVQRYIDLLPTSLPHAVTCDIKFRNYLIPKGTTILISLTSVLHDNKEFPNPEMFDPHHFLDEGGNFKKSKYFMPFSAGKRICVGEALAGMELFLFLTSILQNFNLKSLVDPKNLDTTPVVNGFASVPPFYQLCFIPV
# Sequence of Phospholipid hydroperoxide glutathione peroxidase GPX4 (Homo sapiens) (P36969 whole entry, looked up): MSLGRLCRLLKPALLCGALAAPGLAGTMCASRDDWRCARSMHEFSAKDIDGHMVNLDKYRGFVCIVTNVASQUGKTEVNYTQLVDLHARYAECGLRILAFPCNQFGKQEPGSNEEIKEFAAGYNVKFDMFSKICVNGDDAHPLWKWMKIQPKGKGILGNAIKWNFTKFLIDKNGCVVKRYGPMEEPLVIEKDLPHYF
# Sequence of Cytochrome P450 2D6 (Homo sapiens) (P10635 whole entry, looked up): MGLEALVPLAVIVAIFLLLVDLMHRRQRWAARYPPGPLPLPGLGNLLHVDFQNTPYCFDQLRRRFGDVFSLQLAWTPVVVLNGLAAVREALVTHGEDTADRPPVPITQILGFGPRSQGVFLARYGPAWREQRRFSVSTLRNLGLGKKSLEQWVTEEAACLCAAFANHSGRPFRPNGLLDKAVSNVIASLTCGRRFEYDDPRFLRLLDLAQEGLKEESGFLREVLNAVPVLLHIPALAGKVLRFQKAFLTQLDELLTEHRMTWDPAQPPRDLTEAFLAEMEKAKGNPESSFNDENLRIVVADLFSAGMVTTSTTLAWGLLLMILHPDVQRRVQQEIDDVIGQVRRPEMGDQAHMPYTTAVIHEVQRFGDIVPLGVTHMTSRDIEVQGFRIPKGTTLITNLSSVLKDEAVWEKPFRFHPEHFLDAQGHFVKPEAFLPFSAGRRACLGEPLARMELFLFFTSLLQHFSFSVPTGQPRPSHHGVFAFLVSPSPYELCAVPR
# Sequence of Rap guanine nucleotide exchange factor 4 (Homo sapiens) (Q8WZA2 whole entry, looked up): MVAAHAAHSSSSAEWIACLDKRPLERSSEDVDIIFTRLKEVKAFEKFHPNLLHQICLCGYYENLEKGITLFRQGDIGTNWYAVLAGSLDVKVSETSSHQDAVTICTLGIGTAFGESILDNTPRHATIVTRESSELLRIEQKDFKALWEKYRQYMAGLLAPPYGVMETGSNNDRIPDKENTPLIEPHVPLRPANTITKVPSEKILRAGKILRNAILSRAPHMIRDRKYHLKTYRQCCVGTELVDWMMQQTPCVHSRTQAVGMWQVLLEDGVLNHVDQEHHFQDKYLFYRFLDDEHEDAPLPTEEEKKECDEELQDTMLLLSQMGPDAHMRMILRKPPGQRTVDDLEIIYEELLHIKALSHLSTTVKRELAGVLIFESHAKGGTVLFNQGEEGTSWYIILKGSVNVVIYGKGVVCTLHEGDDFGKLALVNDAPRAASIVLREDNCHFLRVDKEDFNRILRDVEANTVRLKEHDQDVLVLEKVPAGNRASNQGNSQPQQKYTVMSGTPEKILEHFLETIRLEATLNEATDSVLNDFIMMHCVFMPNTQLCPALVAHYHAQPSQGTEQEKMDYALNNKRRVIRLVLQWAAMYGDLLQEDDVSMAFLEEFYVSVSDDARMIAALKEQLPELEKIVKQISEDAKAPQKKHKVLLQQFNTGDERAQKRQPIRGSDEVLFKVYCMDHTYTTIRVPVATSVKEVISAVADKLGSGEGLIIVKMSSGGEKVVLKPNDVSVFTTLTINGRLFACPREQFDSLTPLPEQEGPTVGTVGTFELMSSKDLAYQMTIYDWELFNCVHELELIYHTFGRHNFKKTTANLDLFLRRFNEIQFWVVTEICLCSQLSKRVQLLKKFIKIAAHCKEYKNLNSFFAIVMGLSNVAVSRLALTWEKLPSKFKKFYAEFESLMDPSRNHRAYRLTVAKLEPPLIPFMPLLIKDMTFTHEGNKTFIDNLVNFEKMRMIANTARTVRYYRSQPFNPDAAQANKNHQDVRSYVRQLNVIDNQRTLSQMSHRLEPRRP
# Sequence of Catechol O-methyltransferase (Homo sapiens) (P21964 whole entry, looked up): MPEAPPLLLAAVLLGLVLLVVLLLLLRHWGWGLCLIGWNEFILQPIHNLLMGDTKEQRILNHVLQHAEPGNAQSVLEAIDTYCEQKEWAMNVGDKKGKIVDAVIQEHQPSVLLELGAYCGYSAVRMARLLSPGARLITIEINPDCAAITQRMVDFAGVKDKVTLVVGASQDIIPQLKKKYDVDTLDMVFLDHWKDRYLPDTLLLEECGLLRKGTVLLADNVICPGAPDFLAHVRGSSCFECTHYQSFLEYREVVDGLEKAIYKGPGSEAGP
# Sequence of Tumor susceptibility gene 101 protein (Homo sapiens) (Q99816 whole entry, looked up, the tested form may be a part): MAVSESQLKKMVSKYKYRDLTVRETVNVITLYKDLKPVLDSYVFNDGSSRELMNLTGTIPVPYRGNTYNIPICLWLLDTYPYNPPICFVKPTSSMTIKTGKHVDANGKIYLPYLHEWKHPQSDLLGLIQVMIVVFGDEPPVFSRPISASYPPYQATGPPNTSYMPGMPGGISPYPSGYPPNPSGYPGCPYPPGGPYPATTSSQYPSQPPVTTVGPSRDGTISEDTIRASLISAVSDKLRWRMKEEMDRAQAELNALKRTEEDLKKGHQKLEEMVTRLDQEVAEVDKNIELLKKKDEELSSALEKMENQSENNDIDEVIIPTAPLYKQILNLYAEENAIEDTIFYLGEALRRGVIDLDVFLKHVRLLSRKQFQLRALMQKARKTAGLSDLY
# Sequence of Phenylethanolamine N-methyltransferase (Homo sapiens) (P11086 whole entry, looked up): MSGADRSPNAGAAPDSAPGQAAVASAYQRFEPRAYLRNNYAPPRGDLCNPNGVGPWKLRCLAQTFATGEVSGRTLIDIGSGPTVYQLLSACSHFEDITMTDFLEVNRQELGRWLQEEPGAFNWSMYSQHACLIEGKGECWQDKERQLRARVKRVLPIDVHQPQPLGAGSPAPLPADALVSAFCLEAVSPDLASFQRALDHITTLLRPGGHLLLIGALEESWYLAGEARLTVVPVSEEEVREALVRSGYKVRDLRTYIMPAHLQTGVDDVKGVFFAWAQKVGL
# Sequence of Nicotinamide N-methyltransferase (Homo sapiens) (P40261 whole entry, looked up): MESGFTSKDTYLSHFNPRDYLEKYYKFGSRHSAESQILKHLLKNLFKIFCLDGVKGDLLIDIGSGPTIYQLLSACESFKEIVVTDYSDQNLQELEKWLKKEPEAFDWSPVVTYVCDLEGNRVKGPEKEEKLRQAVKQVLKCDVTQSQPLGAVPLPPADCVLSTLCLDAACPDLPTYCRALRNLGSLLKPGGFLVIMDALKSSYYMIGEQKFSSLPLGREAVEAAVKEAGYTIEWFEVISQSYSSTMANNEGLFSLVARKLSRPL
smiles,measurement,setting,value
Nc1nc(Nc2ccc3c(c2)CC[C@@H](N2CCCC2)CC3)nn1-c1cc2c(nn1)-c1ccccc1CCC2,Potency,[1],5.35 µM (active)
same,Potency,[2],2.63 µM (active)
same,Potency,[3],3.32 µM (active)
same,activity,[4],-19.2%
same,Potency,[5],24.1 µM (active)
same,activity,[6],-19.6%
same,activity,[7],-24%
same,Potency,[8],inactive
same,Potency,[9],inactive
same,Z-AUC,[10],0.211 (inactive)
same,Z-AUC,[10]; [20],-0.494
same,Z-AUC,[10]; measured here: PEO4 Z-AUC,-0.517
COCCCNC(=O)CCC(=O)NNc1nc2ccccc2c2nc(-c3ccccc3)nn12,Potency,[11],9.52 µM (active)
COc1cccc(-c2cc(F)ccc2[C@H]2Cc3nc(N)nc(C)c3C(=O)N2)n1,Potency,[11],6.74 µM (active)
COc1ccc(OC)c(/C=C(\C#N)c2nc3ccccc3c(=O)[nH]2)c1,Potency,[12],inactive
same,Potency,[1],inactive
same,Potency,[11],1.51 µM (active)
C=CC(C)(O)CCC=C(C)CCC=C(C)C (stereo not given),Potency,[11],21.3 µM (active)
Cc1ccnc(NC(c2cc(C)ccc2O)c2ccc3cccnc3c2O)c1 (stereo not given),Potency,[13],28.2 µM (active)
same,Potency,[1],inactive
same,Potency,[11],23.9 µM (active)
CC(C)c1ccc(NC(=O)CSC2=Nc3ccccc3C3=NC(CC(=O)NC4CCCCC4)C(=O)N23)cc1 (stereo not given),Potency,[11],12 µM (active)
Cc1ccccc1C(=O)Nc1sc2c(c1C(=O)O)CCC(C(C)(C)C)C2 (stereo not given),Potency,[11],inactive
CC1=C(C(=O)Nc2nnc(C(F)(F)F)s2)C(c2ccccc2Cl)N=C(Nc2nc3ccccc3o2)N1 (stereo not given),Potency,[11],10.7 µM (active)
COc1cc(Cl)c(C)cc1NC(=O)CSc1ncc(S(=O)(=O)c2ccc(C(C)(C)C)cc2)c(=O)[nH]1,Potency,[11],0.425 µM (active)
NCCNc1ccc(NCCN)c2c1C(=O)c1ccncc1C2=O,Potency,[1],2.68 µM (active)
same,Potency,[8],inactive
same,Potency,[9],inactive
CN(CCCCCCCCCCN(C)C(=O)Oc1cccc([N+](C)(C)C)c1)C(=O)Oc1cccc([N+](C)(C)C)c1,Potency,[1],inactive
same,Potency,[11],inactive
same,Potency,[9],inactive
CC[C@H]1OC(=O)[C@H](C)[C@@H](O[C@H]2C[C@@](C)(OC)[C@@H](O)[C@H](C)O2)[C@H](C)[C@@H](O[C@@H]2O[C@H](C)C[C@H](N(C)C)[C@H]2O)[C@](C)(OC)C[C@@H](C)C(=O)[C@H](C)[C@@H](O)[C@]1(C)O,max response,[14],-5.34% (inactive)
same,Potency,[1],inactive
same,Potency,[11],inactive
same,Potency,[9],inactive
Cc1cc2c(F)c(Oc3ncnn4cc(OC[C@@H](C)OC(=O)[C@H](C)N)c(C)c34)ccc2[nH]1,Potency,[1],10.7 µM (active)
same,Potency,[11],2.39 µM (active)
same,Potency,[8],inactive
same,Z-AUC,[10],1.46 (inactive)
same,Z-AUC,[10]; [20],0.526
same,Z-AUC,[10]; measured here: PEO4 Z-AUC,0.822
Cc1nc2c3ccccc3nc(NNC(=O)CCC(=O)N3CCN(c4cccc(Cl)c4)CC3)n2n1,Potency,[11],12 µM (active)
CN[C@@H]1[C@@H](O)[C@@H](O[C@@H]2[C@@H](O)[C@H](O[C@H]3O[C@H]([C@@H](C)NC)CC[C@H]3N)[C@@H](N)C[C@H]2N)OC[C@]1(C)O,Potency,[1],inactive
same,Potency,[8],inactive
COC(=O)Cc1cccc(NC(=O)C2=C(C)NC(Nc3nc4ccccc4o3)=NC2c2ccccc2Cl)c1 (stereo not given),Potency,[11],9.52 µM (active)
Cc1cc(Cl)ccc1NC(=O)Cn1nc(C)c2c(C)n(-c3ccccc3)nc2c1=O,Potency,[1],inactive
same,Potency,[15],84.9 µM (active)
same,Potency,[16],inactive
same,Potency,[17],inactive
same,Potency,[18],inactive
same,Potency,[19],inactive
CCC=CCC=CCC=CCCCCCCCC(=O)O,Potency,[1],inactive
same,Potency,[8],inactive
same,Potency,[9],inactive
O=C(CSc1nc2ccccc2n1Cc1cccc(F)c1)N1CCN(c2ccc(F)cc2)CC1,Potency,[11],3.38 µM (active)
